# Shown are actives, neighbours in structure and some others; about 4.5% of the full set was active somewhere.
# Efflux pump mplx – inhibitors of Candida efflux pumps in yeast, primary screen, S. cerevisiae, Nile Red, multiplex; inhibition, % at 10 µM; S. cerevisiae Candida pump triplex; AID 485275, 2010; actives 0.44% (n = 330,000);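 active = plate passing quality check with inhibition over a set limit, or well fluorescence over plate mean plus 4 SD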;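 note: Nile Red retained in pooled yeast measured as flow cytometry median fluorescence; higher means more Nile Red kept so more efflux inhibition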
# Rce1 inh – yeast Rce1p protease inhibitors, primary screen, biochemical, fluorescence, cell-free homogeneous | calls only | CAAX prenyl protease 2 (Saccharomyces cerevisiae (strain ATCC 204508 / S288c)), Q03530 | yeast membranes, quenched prenylated peptide cleavage fluorescence | actives 0.27% (n = 290,000);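 active = fall in fluorescence gain of 50% or more versus controls, with final raw signal at or below 3038400; inconclusive = same 50% fall but final raw signal above 3038400; inactive = fall in fluorescence gain under 50%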
# Target sequence (Q03530 whole entry, looked up): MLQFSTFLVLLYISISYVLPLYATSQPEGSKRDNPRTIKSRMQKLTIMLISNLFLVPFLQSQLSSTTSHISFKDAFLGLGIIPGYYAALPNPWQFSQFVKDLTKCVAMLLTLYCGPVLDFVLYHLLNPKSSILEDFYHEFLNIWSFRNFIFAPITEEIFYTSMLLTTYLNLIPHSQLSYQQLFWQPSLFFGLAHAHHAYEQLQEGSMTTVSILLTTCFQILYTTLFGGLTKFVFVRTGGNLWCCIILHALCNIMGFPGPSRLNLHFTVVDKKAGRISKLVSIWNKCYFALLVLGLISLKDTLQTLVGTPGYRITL
# Rtt109 Vps75 – inhibitors of C. albicans Rtt109/Vps75 HAT, primary screen, biochemical, ThioGlo CoA-SH fluorescence, plate reader | purified Rtt109/Vps75, 4 h | inhibition, % at 34.9 µM | actives 0.16% (n = 330,000) | AID 540336, 2011;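 active = inhibition of at least 50% in every replicate; inconclusive = best replicate reaches 50% inhibition but some replicates fall short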
# GRK2 inh – compounds blocking aptamer binding on GRK2 – biochemical, human GRK2, bead flow cytometry, HTS, primary screen; Beta-adrenergic receptor kinase 1 (Homo sapiens), P25098; actives 0.59% (n = 330,000); FAM-aptamer displacement from GRK2; inhibition of aptamer binding, % at 10 µM; AID 488847, 2010;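 active = inhibition of aptamer binding above 40%, roughly 3 SD of noise, on plates passing a quality check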;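 note: median bead fluorescence of bound FAM aptamer so fluorescent compounds give negative values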
# HDAC3 inh – HDAC3 deacetylase inhibitors, primary screen, biochemical, fluorescence, cell-free homogeneous; actives 0.15% (n = 320,000); inhibition, % at 8.3 µM; Histone deacetylase 3 (Homo sapiens), O15379; recombinant HDAC3, fluorogenic peptide/trypsin coupled; AID 2718, 2010; in the data active = inhibition above about 26%, passing the limit was not always enough; inconclusive = no clear call, values can overlap the other calls
# ALR H2O2 inh – inhibitors of human ALR sulfhydryl oxidase, primary screen, biochemical, H2O2 detection, HRP-luminol luminescence, single point | FAD-linked sulfhydryl oxidase ALR (Homo sapiens), P55789 | purified ALR, DTT oxidation | inhibition, % (no concentration beside the values) | actives 3.8% (n = 290,000) | AID 485317, 2010;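 active = mean replicate inhibition above about 79%, with every replicate also reaching it, limit read from the data; inconclusive = only one of the two criteria met; inactive = mean below limit and not every replicate reaching it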
# Target sequence (P55789 whole entry, looked up): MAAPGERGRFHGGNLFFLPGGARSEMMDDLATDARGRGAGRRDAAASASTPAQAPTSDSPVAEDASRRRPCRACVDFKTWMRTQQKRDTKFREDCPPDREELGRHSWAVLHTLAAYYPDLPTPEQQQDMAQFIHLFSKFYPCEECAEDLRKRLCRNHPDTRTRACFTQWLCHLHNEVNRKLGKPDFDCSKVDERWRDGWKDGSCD
# Numbers stand for hits; . = inactive; ? = inconclusive; / = no result given; + = active, no number.
SMILES,Efflux pump mplx,Rce1 inh,Rtt109 Vps75,GRK2 inh,HDAC3 inh,ALR H2O2 inh
CCC(=O)N(C)CCc1cc2c(c(OC)c1/C=N/NC(=O)c1ccccc1O)OCO2,.,.,.,83,.,.
Clc1ccc(Cc2ccccn2)cc1,/,/,.,/,/,/
O=C(c1ccc(Br)o1)N1CCN=C1SCc1cccc(F)c1,.,.,.,.,.,.
CC(=O)c1ccc(NS(=O)(=O)c2ccccc2)cc1,.,.,.,.,.,.
CN(c1ccccc1)c1ccc(/C=N/NC(=O)CC#N)cc1,.,+,.,.,.,.
Cc1ccccc1N1C(=O)CC(Nc2ccc3c(c2)OCO3)C1=O (centres undefined),.,.,/,.,.,94.9
COc1ccccc1NC(=O)Cc1nnc(SCC(=O)Nc2nccs2)n1C,.,+,.,.,.,/
Cc1ccc(-c2c[n+](CC(=O)Nc3ccc(C)cc3C)c3n2CCC3)cc1,.,.,.,.,.,.
Cc1ccc(CS(=O)(=O)CC(C)(O)c2ccccc2)cc1 (centres undefined),.,.,.,.,.,.
CCN1CCN(C(=O)CCc2nnc3ccc(N4CCN(c5cccc(OC)c5)CC4)nn23)CC1,.,.,.,.,.,99.1
COc1cccc(N=c2oc3cc(O)ccc3cc2C(=O)NCC2CCCO2)c1 (centres undefined),.,.,.,.,.,.
CCOc1cc(/C=C(\C#N)C(N)=O)ccc1OS(=O)(=O)c1ccccc1,.,.,.,.,.,98
CCc1ccc(-c2nc(CS(=O)CC(=O)NCCc3ccccc3)c(C)o2)cc1 (centres undefined),.,.,.,.,.,99.2
O/N=C\c1cnc(N2CCN(c3ccccc3)CC2)s1,.,.,.,.,.,.
Nc1nc(-c2ccccc2)ns1,/,/,.,/,/,/
c1ccc(CN2CCN(c3ncnc4c3[nH]c3ccccc34)CC2)cc1,.,.,.,.,.,95
COc1ccc(NC(=O)c2cc(S(=O)(=O)N3CCCCC3)c[nH]2)cc1Cl,.,.,.,.,.,.
Cn1c(SCC(=O)c2ccccc2)ncc(C(=O)Nc2ccccc2)c1=O,.,.,.,.,.,97.9
COc1cccc(C2NC(c3cccc(OC)c3O)C(C)C(=O)C2C)c1O (centres undefined),.,.,.,.,.,87.5
COc1ccc(S(=O)(=O)N2CCC(C(=O)NCCc3ccccc3)CC2)cc1,.,.,.,.,.,.
CC(NCC(O)COC1CCC(C(C)(C)C)CC1)c1ccccc1 (centres undefined),.,/,60,.,.,.
CCOC(=O)C1CCCN(CCC(=O)Nc2ccc(Br)c(C)c2)C1 (centres undefined),.,.,.,.,.,.
O=C(c1ccc2ncsc2c1)N1CCN(c2ccc(O)cc2)CC1,.,.,.,.,.,99
COc1ccccc1CNC(=O)c1c(N)n(CCCN2CCOCC2)c2nc3ccccc3nc12,/,.,.,/,/,/
O=C(Nc1ccccc1C(=O)Nc1ccccc1C(=O)O)c1ccccc1,.,.,.,.,.,97
SMILES,Efflux pump mplx,Rce1 inh,Rtt109 Vps75,GRK2 inh,HDAC3 inh,ALR H2O2 inh
Cn1/c(=N\NC(=O)c2ccccc2Cl)sc2ccccc21,.,.,.,.,.,.
O=C(O/N=C\c1ccc(N2CCCCC2)c([N+](=O)[O-])c1)c1cccc(Cl)c1,.,.,.,.,.,.
Cc1ccc(/C=C/c2onc(C)c2S(=O)(=O)N2CCC(C(=O)N3CCCCC3)CC2)cc1,.,.,.,.,.,.
COc1ccc2c(c1)[nH]c1c(N3CCN(Cc4ccc5c(c4)OCO5)CC3)ncnc12,.,.,.,.,.,.
Nn1c(SCc2cn3cc(Cl)ccc3n2)nnc1-c1ccncc1,.,.,.,.,.,97.6
O=C(CNC(=O)c1ccccc1F)NCCN1C(=O)S/C(=C\c2ccc3c(c2)OCO3)C1=O,.,/,.,.,.,/
CCOc1ccc2c(c1)nc(SCC(=O)c1cccs1)n2C,.,.,.,.,.,97.0
N#CCC(=O)Nc1ccc(C(=O)OCC(=O)NC(=O)Nc2ccc3c(c2)OCCO3)cc1,.,/,.,.,.,99
COCCNC(=O)CSc1nc2nn(-c3ccccc3)c(=O)c-2c2n1CCCCC2,.,.,.,.,.,.
COc1cccc2[nH]c3c(N4CCN(Cc5ccc6c(c5)OCO6)CC4)ncnc3c12,.,+,/,.,.,.
CCC(=O)N(NC1=NS(=O)(=O)c2ccccc21)S(=O)(=O)c1ccc(C)cc1,.,.,.,.,.,.
Nc1nnc(SCC(=O)N2CCCCC2)s1,.,.,.,.,.,/
O=C(O)c1cc(-c2ccccc2)c(N2CCOCC2)s1,.,.,.,.,.,99
O=c1cc(-c2ccc(O)c(O)c2)oc2c(C3O[C@H](CO)[C@@H](O)[C@H](O)[C@H]3O)c(O)cc(O)c12 (some centres undefined),.,.,.,.,.,99
C=CCn1c(N)c(C(=O)OCC)sc1=S,.,.,.,.,.,99.1
CCOC(=O)C(=NC1CCS(=O)(=O)C1)NNc1cc(Cl)ccc1Cl (centres undefined),.,.,.,.,.,?
CN(C(=O)COC(=O)c1ccc(-c2ccc(O)cc2)cc1)C1CCS(=O)(=O)C1 (centres undefined),.,.,.,.,.,.
CC(=O)NCCc1nc2cc(NC(=O)COc3ccc(C)cc3)ccc2n1C,.,.,.,.,.,.
COc1ccc(NS(=O)(=O)c2cc(NC(=O)c3ccc(C)s3)ccc2N2CCOCC2)cc1,.,.,.,.,?,.
Cc1ccc2nc(N(CCCN(C)C)C(=O)c3sc4ccccc4c3Cl)sc2c1,.,.,55,.,.,.
COc1ccc(/C=N\N=C2/SC(CC(=O)O)C(=O)N2c2ccc(O)cc2)cc1OC (centres undefined),.,.,.,.,.,.
c1ccc2c3c([nH]c2c1)C(C1CCCCC1)N(Cc1ncc[nH]1)CC3 (centres undefined),.,.,/,.,.,98
C=CC[C@H](CC(=O)NCCO)C(=O)N[C@@H](COC(=O)[C@H](CC=C)CC(=O)OC(C)(C)C)Cc1ccccc1,.,/,.,.,.,.
CSc1ccc(C2Nc3ccccc3-c3cc(C)nn32)cc1 (centres undefined),.,.,.,.,.,.
Cc1ccccc1C(=O)Nc1nncs1,.,.,.,.,.,.
CCn1c(CCCNC(=O)c2cccs2)nc2ccccc21,.,.,.,.,/,97.8

# High-throughput results (PubChem)
